± gives the standard deviation of the averaged measurements.
Each compound was assayed on HCC1569 (assay: cell number relative to DMSO (% of DMSO); higher = more cells (less growth inhibition / toxicity)). Details: concentration: 10 µM; 24 h.
Outline: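 Cell number or H1.0 nuclear intensity appears as percent of the plate control, based on the median of replicates. Measurements came from HCC1569 and TDF cells exposed in triplicate to compounds at 10 µM for 24 h at 37 °C, then imaged in six fields per well at ×10. Positional effects were smoothed out of HCC1569 values.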
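Also: TDF denotes transformed human dermal fibroblasts of mesenchymal origin.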

| Compound | cell number |
| --- | --- |
| CC(N)(Cc1ccc(O)c(O)c1)C(=O)O (stereo not given) [Methyldopa] | 107 |
| O=C(O)c1ccc(O)c2ncccc12 [8-hydroxy-5-quinolinecarboxylic acid] | 102 |
| C[N+]1(CCCCC[N+]2(C)CCCC2)CCCC1.O=C([O-])C(O)C(O)C(=O)O.O=C([O-])C(O)C(O)C(=O)O [Pentolinium di[L(+)-tartrate]] | 103 |
| Cc1nc2cc3nc(-c4cccs4)cnc3cc2n1C | 106 |
| Clc1cccc(CNC2=Nc3ccccc3NC23CCNCC3)c1 | 99 |
| O=C(NC(NC(=S)Nc1ccc(F)c([N+](=O)[O-])c1)C(Cl)(Cl)Cl)C(c1ccccc1)c1ccccc1 (stereo not given) | 58.2 |
| CN(C)CCCC1(c2ccc(F)cc2)OCc2cc(C#N)ccc21 (stereo not given) [Escitalopram] | 100 |
| COc1cc(-c2oc3cc(O)cc(O)c3c(=O)c2OC2OC(CO)C(O)C(O)C2O)cc(OC)c1O (stereo not given) [Syringetine-3-glucoside] | 102 |
| CCc1nn(CCCN2CCN(c3cccc(Cl)c3)CC2)c(=O)n1CCOc1ccccc1 | 92.2 |
| C[C@]12CCC(=O)C=C1CC[C@@H]1[C@@H]2[C@@H](O)C[C@@]2(C)[C@H]1CC[C@]2(O)C(=O)COC(=O)CCC(=O)[O-].[Na+] | 96.3 |
| COc1ccc(-c2nn3c(-c4ccccn4)nnc3s2)cc1OC | 98 |
| CCOC(=O)C1=C(C)NC(C)=C(C(=O)OC)C1c1cccc(Cl)c1Cl (stereo not given) [Felodipine] | 102 ± 2.2 |
| O=C1Nc2cc(Br)ccc2C1=C1N=c2ccccc2=C1NO [(2'Z,3'E)-6-Bromoindirubin-3'-oxime] | 54.7 |
| CC1=CC(=O)c2ccccc2C1=O [Menadione] | 99.9 |
| CN(C)CCOc1ccc(-c2nc(=c3ccc4c(c3)CCC=4N=O)c(=C3C=CNC=C3)[nH]2)cc1 | 88.6 |
| S=C(NCc1ccc2c(c1)OCO2)N1CCN(c2ncnc3c2oc2ccccc23)CC1 | 65.5 |
| N#CC(=Cc1ccc(O)cc1)C(N)=C(C#N)C#N | 99 |
| O=C1NCCc2[nH]c(-c3ccncc3)cc21 [Cdc7/Cdk9 Inhibitor] | 58.9 |
| O=c1cc(N2CCOCC2)oc2c(-c3ccccc3)cccc12 | 83.3 |
| O.O.O=c1c(O)c(-c2ccc(O)c(O)c2)oc2cc(O)cc(O)c12 | 90.7 |

| Compound | cell number |
| --- | --- |
| CCC1=C(C)CN(C(=O)NCCc2ccc(S(=O)(=O)NC(=O)NC3CCC(C)CC3)cc2)C1=O (stereo not given) [Glimepiride] | 102 |
| COC1(NC(=O)CSCC#N)C(=O)N2C(C(=O)[O-])=C(CSc3nnnn3C)CSC21.[Na+] (stereo not given) [Cefmetazole sodium] | 101 |
| COc1ccccc1OCC(O)CO (stereo not given) [Guaifenesin] | 102 |
| CCOc1nc2cccc(C(=O)O)c2n1Cc1ccc(-c2ccccc2-c2nc(=O)o[nH]2)cc1 | 79.7 |
| CC(=O)CC/C=C(\C)CC/C=C(\C)CC/C=C(\C)CCC=C(C)C | 100 |
| CC(C)(C)C(=O)C(Oc1ccc(Cl)cc1)n1ccnc1 (stereo not given) [Climbazole] | 99.5 |
| CCN(CC)CC(=O)Nc1c(C)cccc1C.Cl.O [Lidocaine.HCl.H2O] | 99 |
| O=C1OC(=O)C2C3CCC(O3)C12 (stereo not given) [Norcantharidin] | 96 |
| C=CCc1ccc(O)c(OC)c1 [Eugenol] | 103 |
| OCCN(CCO)c1nc(N2CCCCC2)c2nc(N(CCO)CCO)nc(N3CCCCC3)c2n1 [Dipyridamole] | 94.2 ± 1.5 |
| COC(=O)C(=C1OC(=O)C(c2ccccc2)=C1O)c1ccccc1 [Vulpinic acid] | 98.5 |
| O=C(Cc1ccc(Cl)c(Cl)c1)OCCN1CCCC1.O=C(O)C(=O)O [AC 915 oxalate] | 101 |
| O=C1NC(=O)C(c2ccccc2)(c2ccccc2)N1 [Phenytoin] | 104 |
| CCCCCCCCC=CCCCCCCCC(=O)OCC(CO)OC(=O)CCCCCCCC=CCCCCCCCC (stereo not given) [1,2-Dioleoyl-glycerol (18:1)] | 100 |
| O=C(O)C(=S)Cc1ccc(I)cc1 [(2Z)-3-(4-iodophenyl)-2-sulfanyl-2-propenoic acid] | 106 |
| CC(N)(Cc1ccc(O)c(O)c1)C(=O)O (racemic) | 101 |
| COc1ccc2cc1Oc1ccc(cc1)CC1c3cc(c(OC)cc3CCN1C)Oc1c(OC)c(OC)c(OC)c3c1C(C2)N(C)CC3 (stereo not given) [Hernandezine] | 93.5 |
| NNCCc1ccccc1.O=S(=O)(O)O [Phenelzine sulfate] | 103 |
| CN(C)CCCSc1ccccc1NC(=O)C=Cc1ccccc1 [Cinanserin] | 103 |
| O=c1oc2cc(O)ccc2c2oc3cc(O)ccc3c12 [Coumestrol] | 99.9 |
